{"source": "the supplement of paper PMC10681739", "data": [{"biological_target": "T1, ETS1 (UniProt P14921)", "T1 sequence": "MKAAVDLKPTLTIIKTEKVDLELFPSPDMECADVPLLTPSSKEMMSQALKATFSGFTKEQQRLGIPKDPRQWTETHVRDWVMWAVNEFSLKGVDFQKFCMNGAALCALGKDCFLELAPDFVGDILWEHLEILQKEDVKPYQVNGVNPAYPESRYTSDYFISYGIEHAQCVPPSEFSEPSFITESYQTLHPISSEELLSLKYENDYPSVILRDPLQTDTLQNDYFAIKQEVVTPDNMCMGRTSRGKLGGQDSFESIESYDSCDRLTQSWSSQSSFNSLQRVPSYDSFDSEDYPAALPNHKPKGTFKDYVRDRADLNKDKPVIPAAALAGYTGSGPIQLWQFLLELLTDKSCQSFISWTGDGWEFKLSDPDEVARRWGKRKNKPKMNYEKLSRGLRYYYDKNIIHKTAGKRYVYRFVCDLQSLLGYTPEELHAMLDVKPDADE", "assay": "TF binding intensity (PBM fluorescence), negative control probe (arbitrary fluorescence units); higher = stronger binding", "method": "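gcPBM negative-control 36-bp genomic probes lacking TF binding sites. Each was incubated with recombinant human ETS1 or RUNX1 alone and detected by antibody fluorescence. Values are medians over replicate spots (4 spots for the ETS1-RUNX1 arrays, 3 for the ETS1-ETS1 array). The probes sit in constant array flanks that are not printed.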", "values": [{"sequence": "CCATCGATGAAAAGGCTGCTATCTCTCGCTGATGGG (protein concentration 10 nM)", "TF binding intensity": 139}, {"sequence": "ATAAGCCAATTTTTTTTACATTTATGAAATGAGAGA (protein concentration 10 nM)", "TF binding intensity": 105}, {"sequence": "CTGAAATTAACCCAAAGGTTGTGTGTGGACCTCCCT (protein concentration 10 nM)", "TF binding intensity": 109}, {"sequence": "TGGAAAATAATATTTCAAGACCATAATATGGCTGCT (protein concentration 10 nM)", "TF binding intensity": 100}, {"sequence": "CACACCCGCCTGTTACCCACATGCACAAGCAGTCTG (protein concentration 1 nM)", "TF binding intensity": 449}, {"sequence": "AATAAAGGTGAGGCAGTCCAGAGTATTTCAAAACGG (protein concentration 10 nM)", "TF binding intensity": 116}, {"sequence": "TCCTCACGAATCTCTCTACTTCTGTTCTTGCCCATC (protein concentration 10 nM)", "TF binding intensity": 135}, {"sequence": "CCTTTGTTAGTGATTTGTGGTAGCTAATGTCGTAAT (protein concentration 1 nM)", "TF binding intensity": 548}, {"sequence": "GAAGCAAGGATAATTAACTTCTACCAGTGATCCCCA (protein concentration 10 nM)", "TF binding intensity": 124}, {"sequence": "CTGTTGTTTGACTTTAGTCATCTCCTACTTTTATAG (protein concentration 10 nM)", "TF binding intensity": 137}, {"sequence": "TGCCGTGTACTTGATCTTGTCCCACAGAATCACCTG (protein concentration 10 nM)", "TF binding intensity": 112}, {"sequence": "CAAGATCTCTAACCACACTCGTCTGTGGCACTTCTT (protein concentration 10 nM)", "TF binding intensity": 118}, {"sequence": "GAAGTTTCAAGATGTAGTAGTTAAAGTATTAACTTA (protein concentration 10 nM)", "TF binding intensity": 113}, {"sequence": "TAGGTTCTAGCCTGCTTAGCTAGAGTTTAGTTTATT (protein concentration 10 nM)", "TF binding intensity": 110}, {"sequence": "CATCCCTCTGCCAGATGGAATTTGGAGATAAACCTC (protein concentration 10 nM)", "TF binding intensity": 130}, {"sequence": "AACGTCTACATTTGCTATTGTAAAACTTTTCAAGGC (protein concentration 10 nM)", "TF binding intensity": 125}, {"sequence": "TAACAGGGAGATAAAACGGGTGAGAGCCCCCTAGGA (protein concentration 10 nM)", "TF binding intensity": 103}, {"sequence": "AGACAGAAAAAGCCACAGCCGAGCGCCCAGCTGTGG (protein concentration 10 nM)", "TF binding intensity": 95.8}, {"sequence": "TGACCATTTGAGGTTTGTGGTTATGCATATAAAATG (protein concentration 1 nM)", "TF binding intensity": 577}, {"sequence": "ATTTGGGTTCCAGCCCGCTAGCCTGCCTTTTCTCAT (protein concentration 10 nM)", "TF binding intensity": 92.9}, {"sequence": "TAAGATCCACTGGCTTGAAATTCTTGCTGCCAGCAC (protein concentration 10 nM)", "TF binding intensity": 130}, {"sequence": "GTTGTTATGCAAGGTTGTGGTTTTTGCAGTCTTTTG (protein concentration 1 nM)", "TF binding intensity": 498}, {"sequence": "GTGTCTGCCTCATTGGCGAAGGCCAGCCTCTGAGCC (protein concentration 10 nM)", "TF binding intensity": 140}, {"sequence": "GAGATGCAGCAGCGTCTCCCAGTCCTCACCGCGGCC (protein concentration 10 nM)", "TF binding intensity": 112}, {"sequence": "ACCTGGCTGTCTGGCTCCTTACTTTCCACCATTTTC (protein concentration 10 nM)", "TF binding intensity": 132}, {"sequence": "AAATTTATCTGAGTCCAAAATCTCTCCCTTCAACCT (protein concentration 10 nM)", "TF binding intensity": 119}, {"sequence": "GTATTTTGGGCGATAACACTTTCTCTACTTCTAAAA (protein concentration 10 nM)", "TF binding intensity": 116}, {"sequence": "CAACCTAACTATAATGCAAATAGGGATTCTTTTTCT (protein concentration 10 nM)", "TF binding intensity": 88.5}, {"sequence": "CAGGCTGTGGTTTCCATCATGAACACGTGATCCAGC (protein concentration 10 nM)", "TF binding intensity": 127}, {"sequence": "TAATCCCAGCACTTTGGGAATCCAAGGCAGTCAAAT (protein concentration 10 nM)", "TF binding intensity": 94.8}, {"sequence": "TGACCGGCAGGCCCGAAGCCCCCTGGGATGCCTGGC (protein concentration 10 nM)", "TF binding intensity": 105}, {"sequence": "AATATCTACAGGGCTCACTCTCCCATGCTCTTCAGG (protein concentration 10 nM)", "TF binding intensity": 108}, {"sequence": "CCCACTGTAATAGGCAGATACTGATGAAGTCCTGCA (protein concentration 10 nM)", "TF binding intensity": 147}, {"sequence": "CAGTGCAGCTGTTTGCCATGTGGGCCCACACCACTG (protein concentration 10 nM)", "TF binding intensity": 126}, {"sequence": "CTTTCTAAAGAGAAAAGCTCCTTTGTACCACGTGTC (protein concentration 10 nM)", "TF binding intensity": 103}, {"sequence": "GCAGCTCTAGTTTCTACCACACCAATGGGAGGGATC (protein concentration 1 nM)", "TF binding intensity": 320}, {"sequence": "GAACTAACGAGGTCACTGAGAAATTACAAAGTGTGA (protein concentration 10 nM)", "TF binding intensity": 107}, {"sequence": "CTCAGTGCCTGCCTCAGATGTTTAAGTCTGAACATT (protein concentration 10 nM)", "TF binding intensity": 110}, {"sequence": "GTCCCCTCAAGGACCCCCAGTGCAGGTGAAAAACTG (protein concentration 10 nM)", "TF binding intensity": 174}, {"sequence": "TTATCAAGTGAATCAAGCCATTGTCGGGTCGAAATA (protein concentration 10 nM)", "TF binding intensity": 117}]}]}
